# Hits are enriched below; roughly 1.7% of the tested compounds scored in any of these assays.
# IDH1 R132H inh: qHTS for Inhibitors of mutant isocitrate dehydrogenase 1 (IDH1): qHTS. Isocitrate dehydrogenase [NADP] cytoplasmic (Homo sapiens), O75874. IDH1-R132H enzyme, NADPH consumption, diaphorase/resazurin fluorescence. Potency, µM (doses to about 76.6 µM), inactives show at the top dose activity change, negative = inhibition, hits mostly inhibitors. hit rate 0.093% among 390,000; note: % is set by controls: 0 for no effect and ±100 for the full control effect; nearly all actives have a fitted effect of over 65% in size
#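 IDH1-R132H (0.5 ug/mL dispensed) in pH 7.5 Tris buffer was preincubated 30 min with compound, then given a substrate mix of 0.016 mM NADPH and 2 mM alpha-KG for 80 min at room temperature; remaining NADPH was read by diaphorase/resazurin fluorescence.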
# Glioma ERSR ind: qHTS for Inducers of the Endoplasmic Reticulum Stress Response (ERSR) in Human Glioma: qHTS | hit rate 0.02% among 420,000 | U87-MG GRP78 promoter luciferase reporter, 16 h | Potency, µM, inactives show top-dose activation, most hits filed as activators; note: series mostly up to about 76 µM; % of control where 0% means no effect; nearly all actives have a fitted effect of over 35% in size
#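 Stably transfected U87-MG human glioma cells carrying a GRP78-based luminescent sensor were seeded at 1000 cells/well, pin-dosed with compounds and incubated 16 h. Luciferase reagent was then added, and end-point luminescence was read after 10 min at room temperature.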
# TrxR1 substrate: qHTS Assay for Substrates of Mammalian Selenoprotein Thioredoxin Reductase 1 (TrxR1): qHTS; purified TrxR1 substrate turnover, NADPH consumption readout; Potency, µM (series often up to 114 µM), without a hit: top-dose activity change, negative = substrate turnover; hit rate 0.01% among 390,000; Thioredoxin reductase 1, cytoplasmic (Rattus norvegicus), O89049; note: % is set by controls: 0 for no effect and ±100 for the full control effect; nearly all actives have a fitted effect of over 50% in size
#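 Rat TrxR1, dispensed at 90 nM, was prereduced with 400 uM NADPH (final) for 5 min at ~22 deg C, then incubated with compound 15 min before 400 uM selenite. A first-read NADPH fluorescence drop versus no-compound background flagged substrates.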
# 12-LOX inh: Primary qHTS assay for inhibitors of human arachidonate 12S-lipoxygenase (ALOX12): Round 2; hit rate 1.1% among 580,000; Potency, µM (series often up to 108 µM), inactives show top-dose activity change, negative = inhibition, actives largely listed as inhibitors; AID 1671190, 2021; purified 12hLO, xylenol orange hydroperoxide absorbance; note: % is set by controls: 0 for no effect and ±100 for the full control effect
# Target sequence (P18054 whole entry, looked up): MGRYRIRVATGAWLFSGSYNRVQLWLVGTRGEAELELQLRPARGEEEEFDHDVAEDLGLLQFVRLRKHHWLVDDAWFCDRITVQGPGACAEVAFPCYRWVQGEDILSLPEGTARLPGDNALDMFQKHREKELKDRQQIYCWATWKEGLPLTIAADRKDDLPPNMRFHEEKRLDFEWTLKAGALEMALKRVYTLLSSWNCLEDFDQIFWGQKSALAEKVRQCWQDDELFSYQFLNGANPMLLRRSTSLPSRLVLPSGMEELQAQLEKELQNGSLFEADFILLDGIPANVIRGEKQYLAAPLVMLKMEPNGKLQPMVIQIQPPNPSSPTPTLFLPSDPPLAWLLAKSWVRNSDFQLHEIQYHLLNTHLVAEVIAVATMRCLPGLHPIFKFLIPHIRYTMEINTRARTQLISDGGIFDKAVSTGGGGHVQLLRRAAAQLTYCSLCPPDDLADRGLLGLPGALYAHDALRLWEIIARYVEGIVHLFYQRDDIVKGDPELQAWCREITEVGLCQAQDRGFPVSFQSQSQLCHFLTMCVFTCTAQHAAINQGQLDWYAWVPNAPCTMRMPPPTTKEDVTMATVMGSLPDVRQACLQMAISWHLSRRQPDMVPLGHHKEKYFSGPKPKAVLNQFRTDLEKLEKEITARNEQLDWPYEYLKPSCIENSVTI
#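 Hydroperoxide product was detected by ferrous iron/xylenol orange as the 573 to 405 nm absorbance ratio. Arachidonic acid at 40 uM (final) was turned over for 30 min at room temperature by 150 nM human 12hLO, pH 7.0 Hepes buffer, after 15 min compound preincubation.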
# TrxR1 inh: qHTS Assay for Inhibitors of Mammalian Selenoprotein Thioredoxin Reductase 1 (TrxR1): qHTS; Potency, µM (doses to about 114 µM), inactives show at the top dose activity change, negative = inhibition, hits mostly inhibitors; hit rate 1% among 390,000; recombinant rTrxR1, NADPH fluorescence consumption, selenite substrate; Thioredoxin reductase 1, cytoplasmic (Rattus norvegicus), O89049; note: % is set by controls: 0 for no effect and ±100 for the full control effect; nearly all actives have a fitted effect of over 65% in size
#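 Rat TrxR1 (90 nM in the dispensed reagent) was pre-reduced with 400 uM NADPH for 5 min at room temperature, then incubated with compound for 15 min. After 400 uM selenite was added, NADPH fluorescence (Ex 340/Em 450 nm) was followed for 8 min.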
# Apoferritin bind: qHTS Assay for Identification of Novel General Anesthetics; apoferritin/1-aminoanthracene competitive binding, fluorescence; Potency, µM (series often up to 77.5 µM), for the others: at the top dose activity change, negative = displacement, most hits filed as inhibitors; AID 485281, 2010; hit rate 0.074% among 350,000; note: % is set by controls: 0 for no effect and ±100 for the full control effect; nearly all actives have a fitted effect of over 20% in size
#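 Horse-spleen apoferritin (10 uM) was mixed with 50% saturated 1-aminoanthracene in PBS, exposed to compounds for 10 min at room temperature, and read for fluorescence (ex 380 nm, em 535 nm). Competitive displacement was fitted with a four-parameter Hill equation.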
# The depositor's hits bear a star; u = inconclusive; x = no result given; [ ] = another dose, or the depositor's remark. Calls come from the whole dose curve; as a rule, active = well fitted curve in the direction sought with a large enough effect; inconclusive = small, poorly fitted or top-dose-only effect, or another doubt; inactive = no such curve, though single readings can be large; an effect the other way counts as inactive or inconclusive. Potency is the fitted concentration of half-maximal effect.
SMILES,IDH1 R132H inh,Glioma ERSR ind,TrxR1 substrate,12-LOX inh,TrxR1 inh,Apoferritin bind
Cn1c2ccccc2c2cc(/C=N/NC(=O)c3cc(O)ccc3O)ccc21,7%,7%,3%[57.1 µM],35µM*,-14%[57.1 µM],-17%
COC(=O)c1c(NC(=O)CCS(=O)(=O)c2ccccc2)sc2c1CCN(C)C2,7%,-7%,-1%,-3%,u,-12%
CCOCCCNC(=O)c1nnn2cc(-c3ccccc3)[nH]c(=O)c12,x,x,x,18µM*,x,x
Cc1cnc(C(=O)OCC(=O)NC23CC4CC(CC(C4)C2)C3)cn1,3%,-7%,3%,-12%,21%,10µM*
CC(Oc1ccc(F)c(F)c1)C(=O)NCCC(=O)N1CCOCC1 (centres undefined),x,x,x,-4%,x,x
C=CCn1c(Cc2ccccc2)n[nH]c1=S,11%,-3%,9%[57.1 µM],u,-3%[57.1 µM],u
O=C1C=C(NCc2ccccc2)c2ccccc2C1=O,21%,-14%,16µM*,u,u,-1%
CCc1ccc(NC(=O)N2CC3CC(C2)[C@H]2CCCC(=O)N2C3)cc1 (some centres undefined),x,x,x,13%,x,x
Cc1ccc(C2C3=C(CCCC3=O)Nc3nc(SCCC(C)C)[nH]c(=O)c32)o1 (centres undefined),x,x,x,7.9µM*,x,x
CCn1c(-c2sc(-c3ccccc3)nc2C)n[nH]c1=S,8%,1%,6%[57.1 µM],45µM*,-22%[57.1 µM],-7%
CC1CCN(C(=O)C(=O)N2CCN(c3nc(-c4ccco4)c4c(c3C#N)CCC4)CC2)CC1,x,x,x,35%,x,x
COc1cc(/C=C2/C(=O)ON=C2c2ccccc2)ccc1O,4%,-10%,-17%,u,13µM*,1%
CC1(C(=O)N/N=C/c2ccc([N+](=O)[O-])o2)CC1(Br)Br (centres undefined),7%,-4%,-7%,-22%,45µM*,-10%
c1ccc(C2(c3ccccc3)CCCN(Cc3ncccn3)C2)cc1,x,x,x,-19%,x,x
COC(=O)c1[nH]c(C)c(/C(O)=C2\C(=O)C(=O)N(CCCN3CCOCC3)C2c2ccccn2)c1C (centres undefined),-2%,-7%,-7%,-23%,25µM*,-7%
COc1cc(/C=C(/C#N)C(=O)c2c(Cl)cccc2Cl)cc(OC)c1,x,x,x,28µM*,x,x
O=C(Nc1oc2ccccc2c(=O)c1-c1ccccc1)c1ccc(F)cc1,x,x,x,-3%,x,x
C/C(=N\NC(=O)CNc1cccc(C(F)(F)F)c1)c1ccc(Br)cc1,1%,-5%,0%,20%,7%,u
Cc1cc(C)n(Cc2n[nH]c(=S)n2Cc2ccccc2)n1,9%,-1%,0%,u,-20%,-10%
COc1ccccc1CNc1cc(-c2ccccc2)nc2nncn12,4%,-3%,-2%,-10%,35µM*,-13%
Cc1ccc(C(=O)CCC(=O)Nc2ccccc2C)cc1C,1%,0%,3%,19%,14%,-8%
N#Cc1ccc(Nc2nc(-c3ccccc3)cs2)cc1,x,2%,x,u,x,x
CCc1c(C(C)S(=O)(=O)c2ccc(C)cc2)[nH]c(=O)n1-c1ccc(C)cc1 (centres undefined),-1%,-1%,1%[57.1 µM],u,u,u
CCCCNC(=O)c1ccc2nc(-c3ccco3)c(-c3ccco3)nc2c1,-4%,-3%,-3%,u,2.8µM*,-13%
COc1ccc(NC(=O)CN(C)CC(=O)NC(=O)NCc2ccccc2)cc1,x,x,x,24%,x,x
SMILES,IDH1 R132H inh,Glioma ERSR ind,TrxR1 substrate,12-LOX inh,TrxR1 inh,Apoferritin bind
O=C(Cn1ccc2c(Cl)cccc21)NCc1ccccc1,x,x,x,-5%,x,x
O=C(OCC(=O)N1CCCC1=O)c1cc(-c2ccco2)nc2ccccc12,x,x,x,5.6µM*,x,x
COc1cccc([S+](=O)([O-])N2CCn3c(nnc3C3CCCNC3)C2)c1 (centres undefined),x,x,x,47%,x,x
COc1ccc(Nc2nc3ccccc3nc2NS(=O)(=O)c2cc(C)ccc2C)c(OC)c1,x,x,x,38%,x,x
COc1cccc(F)c1-c1ccc(COc2ccc3c(cnn3CCC(=O)O)c2)cc1,x,x,x,22µM*,x,x
Clc1ccc(CSc2nnc(-c3cccnc3)n2Cc2ccco2)c(Cl)c1,2%,-4%,-10%,0%,40µM*,-12%
COc1cc2nc(CSCC(=O)NCCC(C)C)[nH]c(=O)c2cc1OC,x,x,x,-36%,x,x
Cc1ccc(C2NC(=O)N(CC(=O)Nc3ccc4c(c3)OCCO4)C3=C2C(=O)OC3)cc1 (centres undefined),x,x,x,20%,x,x
O=C1CCC(=O)N1c1nc2n(n1)C(c1ccccc1)C=C(c1ccc(Br)cc1)N2 (centres undefined),8%,-2%,0%,-19%,71µM*,351%
O=C(Nc1ccc2nc3n(c(=O)c2c1)CCCCC3)c1c(F)ccc([N+](=O)[O-])c1F,-16%,-14%,-5%,-9%,50µM*,-11%
O=C(/C=C\NCC(=O)c1ccccc1)c1ccc(F)cc1,-3%,-1%,1%,-20%,-17%,-14%
Cc1nc(-c2cc3ccc(OCC(=O)N4CCOCC4)cc3oc2=O)cs1,x,x,x,5%,x,x
Cc1nc(N=Nc2cc(S(=O)(=O)O)c3cc([N+](=O)[O-])cc(S(=O)(=O)O)c3c2)c(COP(=O)(O)O)c(C=O)c1O,x,-5%,12%[57.1 µM],-24%,u,-15%
CCc1ccc(NC(=O)CSC2=C(C#N)C(c3ccco3)C3=C(CCCC3=O)N2)cc1 (centres undefined),4%,4%,1%,40%,-10%,-14%
O=C1C2C(C(=O)N1/N=C/c1ccc([N+](=O)[O-])o1)C1C=CC2C12CC2 (centres undefined),7%,-14%,-12%,-16%,56µM*,-2%
COc1cc(C2CC(=O)N3CN(Cc4ccco4)CSC3=C2C#N)ccc1OCc1ccccc1 (centres undefined),8%,-3%,3%[57.1 µM],25µM*,u,u
COc1ccccc1NC(=O)CSc1nnc(CN2CCCCC2)n1-c1ccc(F)cc1,x,x,x,2%,x,x
CCC(=O)N(C1CCOCC1)C1CCN(S(=O)(=O)c2cc(F)cc(F)c2)CC1,x,x,x,33%,x,x
Cc1cc(NC(=S)NC(=O)C2CC2)ccc1Br,8%,3%,2%,u,45µM*,u
CCSc1oc(-c2ccccc2)nc1S(=O)(=O)c1ccc(F)cc1,x,x,x,10µM*,x,x
Fc1ccc(N/N=C/c2cccc(Br)c2)c(F)c1,x,x,x,16µM*,x,x
